PERK inh: human PERK inhibition, primary cell-based screen | inhibition, % at 5.6 µM | Q9NZJ5 | CHO PERK-DD fusion, SEAP luminescence translation reporter | hit rate 0.17% among 220,000;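 active means inhibition above the mean inhibition of all tested compounds plus 3 SD, set separately per screening campaign, cut at about 2.9% in these data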;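 further: PERK kinase domain activated by AP20187 dimerizer at 100 nM; 0% = DMSO with dimerizer and 100% = rapamycin at 8.4 µM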
GRK2 inh: blocks RNA aptamer binding to human GRK2; P25098; bead flow cytometry, FAM-aptamer displacement from GRK2; inhibition of aptamer binding, % at 10 µM; hit rate 0.59% among 330,000;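 active means inhibition of aptamer binding above 40%, roughly 3 SD of noise, on plates passing a quality check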;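 further: median bead fluorescence of bound FAM aptamer so fluorescent compounds give negative values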
Target sequence (P25098 whole entry, looked up): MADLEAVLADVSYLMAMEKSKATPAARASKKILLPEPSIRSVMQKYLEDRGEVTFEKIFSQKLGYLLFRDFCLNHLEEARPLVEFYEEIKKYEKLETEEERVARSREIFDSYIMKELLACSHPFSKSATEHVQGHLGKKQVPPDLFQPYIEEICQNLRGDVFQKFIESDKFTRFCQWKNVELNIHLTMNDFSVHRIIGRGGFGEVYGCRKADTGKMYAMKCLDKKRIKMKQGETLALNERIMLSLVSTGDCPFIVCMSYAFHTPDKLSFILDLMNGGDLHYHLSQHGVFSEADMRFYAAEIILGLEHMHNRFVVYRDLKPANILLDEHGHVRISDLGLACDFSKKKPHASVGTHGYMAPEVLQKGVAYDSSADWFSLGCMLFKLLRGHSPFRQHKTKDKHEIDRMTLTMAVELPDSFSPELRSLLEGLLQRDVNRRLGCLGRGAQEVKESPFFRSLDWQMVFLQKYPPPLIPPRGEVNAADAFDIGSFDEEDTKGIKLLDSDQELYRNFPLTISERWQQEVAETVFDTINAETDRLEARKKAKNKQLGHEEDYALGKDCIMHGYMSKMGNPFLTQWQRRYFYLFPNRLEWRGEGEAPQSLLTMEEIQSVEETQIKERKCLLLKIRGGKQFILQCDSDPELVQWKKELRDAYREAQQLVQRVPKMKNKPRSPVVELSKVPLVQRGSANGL
eIF4H FP inh: inhibitors of RNA binding by human eIF4H; eIF4H fluorescence polarization binding assay; Q15056; inhibition, % at 35 µM; hit rate 0.94% among 290,000;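 further: calls also rest on retests at 20 µM and on dose response follow-up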
PABP1 MLLE inh: inhibitors of microRNA-mediated deadenylation, human PABP1 MLLE binding. P11940. GST-MLLE / FITC-PAM2 fluorescence polarization. inhibition, % at 20 µM. hit rate 0.36% among 360,000; in the data active means inhibition above about 35%, passing the limit was not always enough;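 further: plate controls were DMSO wells with GST-MLLE for no effect and wells lacking GST-MLLE protein for full effect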
PABP FP inh: blocks human PABP binding to poly(A) RNA; fluorescence polarization; inhibition, % at 35 µM; hit rate 1% among 290,000;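 further: calls also rest on retests at 20 µM and on dose response follow-up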
Numbers without * were called inactive; i = inactive; ? = inconclusive; . = not tested or not shown; + = active, no number. Only some compounds are listed: those with a hit (about 1.9% of all), similar ones and a draw of the others. Unless noted, how the calls were made is not given here.

SMILES	PERK inh	GRK2 inh	eIF4H FP inh	PABP1 MLLE inh	PABP FP inh
O=C(NC(=S)Nc1ccc(S(=O)(=O)Nc2nccs2)cc1)c1ccc(F)c(F)c1	1	2	5	17	-2
CCc1ccc(/C=C2\SC(=S)N(CCCC(=O)Nc3cc(C)on3)C2=O)cc1	.	.	.	-6	.
COC(=O)/C=C(\C)N=Nc1c(O)[nH]c2ccccc12	-1	0	8.6*	3	58*
Fc1cccc(-n2c(-c3ccco3)nc3nc4ccccc4nc32)c1	0	0	57	-45	27*
C/C(=N\Nc1nc(Cl)c(Cl)cc1Cl)c1ccc(S(=O)(=O)NCc2ccco2)cc1	0	5	7	7	2
Cc1cc(C)c2nc(-c3ccccn3)cc(C(=O)NCc3ccco3)c2c1	0	3	48*	1	82*
Cc1ccc(N2C(=S)NC3c4cc(Cl)ccc4OC2(C)C3C(=O)N(C)C)cc1 (stereo not given)	2	2	-1	44*	-8
O=C(NC1CCCCCC1)C(=S)NCCc1ccccc1	2	1	-9	44*	-5
CC(/C=N/n1c(-c2ccncc2)n[nH]c1=S)=C\c1ccco1	1	3	84*	-3	46*
COCCOC(=O)C1=C(C)NC(=O)NC1c1c(Cl)nc2ccccn2c1=O (stereo not given)	1	0	32	41*	0
C[n+]1ccccc1/C=C/c1ccccc1Cl	.	0	79*	-94	90*
CC(C)c1ccc(NC(=O)c2ccc(NC3=NC4CS(=O)(=O)CC4S3)cc2)cc1 (stereo not given)	.	0	87	-108	49
O=C(CSc1nnc(NC(=O)Cc2ccc(F)cc2)s1)NCc1ccco1	0	2	-11	-36	0
CCOc1ccc(CC(=O)N2CCN=C2SC)cc1	1	1	-5	-3	58*
Cc1ccc(C(=O)CN2C(=O)NC3(CCc4ccccc43)C2=O)s1 (stereo not given)	.	5	.	-11	.
COc1ccc(NC(=O)/C(C#N)=C/c2ccc(OCCN3CCOCC3)c(OC)c2)c(OC)c1	.	5	8	-9	7
O[C@H]1CN(CC2CCCCC2)[C@@H](c2ccc(Cl)cc2)C[C@@H]1n1cc(-c2ccc(F)cc2)nn1	.	.	.	-3	.
CN1CCN(NC(=O)c2ccc(Br)s2)CC1	1	0	-5	3	-2
O=C(Nc1ccc(S(=O)(=O)Nc2nccs2)cc1)c1nn(-c2ccccc2)ccc1=O	.	10	77*	-36	44
O=C(NC1CC1)C1CCN(c2ncccn2)CC1	.	0	7	7	1
NC(=O)c1ccsc1NC(=O)c1ccc([N+](=O)[O-])o1	.	2	.	6	.
O=S(=O)(Nc1ccccc1N1CCCCC1)c1ccc(F)cc1	3.2*	0	4	-21	-1
O=C(O)c1ccc(CN2C(=O)c3cccc4c([N+](=O)[O-])ccc(c34)C2=O)cc1	.	.	81*	51*	63*
O=C(O)c1ccc(CS(=O)c2cccc(C(F)(F)F)c2)o1 (stereo not given)	3.7*	4	2	3	6
N#Cc1ccc(COC(=O)CC(NC(N)=O)c2ccc(Cl)cc2)cc1 (stereo not given)	.	3	0	9	10
SMILES	PERK inh	GRK2 inh	eIF4H FP inh	PABP1 MLLE inh	PABP FP inh
CCN1C/C(=C/c2sccc2C)c2nc3ccccc3c(C(=O)O)c2C1	1	0	72*	17	83*
CC(=O)N=Cc1c(C)c(C#N)c(=O)n(C)c1O	1	0	?	13	-10
O=c1c2ccccc2nc2ccc(NCc3ccco3)nn12	0	4	43	81	76*
O=C(NC(=S)Nc1ccc(Cc2ccncc2)cc1)c1ccccc1Cl	1	0	2	43*	0
COc1ccc(NC(=O)c2ccco2)cc1NC(=O)c1ccco1	0	1	2	7	4
Cc1ccc(-c2nc(SCC(=O)N(C)c3c(N)n(Cc4ccccc4)c(=O)[nH]c3=O)n[nH]2)cc1	.	0	106*	-10	52*
CC(=O)Nc1cccc(C(=O)OCc2ccccc2)c1	0	0	5	12	9
COc1c(O)cccc1[C@H](O)C1CCN(CCc2ccc(F)cc2)CC1	.	3	.	77*	.
Cc1cc(C)c(S(=O)(=O)N2CCN(c3ccccc3)CC2)c(C)c1	.	1	-5	3	8
O=C(NC(=S)N1CCN(Cc2ccc3c(c2)OCO3)CC1)c1cccc(Br)c1	0	4	+	8	58*
Cc1cccc(/C=N/n2c(-c3ccco3)n[nH]c2=S)c1	3.5*	0	5	-52	14
O=C1CC(NC(=O)C(F)(F)F)=NN1c1ccccc1	1	7	+	4	60*
COc1ccc(-c2ccc(NC(=O)c3ccc(Br)o3)cc2)nn1	.	0	.	-22	.
CC(=O)C1=C(O)C(=O)N(c2ccc(O)cc2)C1c1cccc(F)c1 (stereo not given)	.	0	-1	1	7
O=C(Nc1ccc(N2CCCCC2)cc1)c1ccc([N+](=O)[O-])o1	.	2	74*	-7	18*
Nc1ccc(-c2nc3ccc(N)cc3[nH]2)cc1	1	0	-14	-14	?
COc1ccccc1C(=O)NN1C(=O)/C(=C/c2cccn2C)SC1=S	-2	.	71	.	73*
O=C(Nc1ccccc1)N1CCCC2CCCCC21 (stereo not given)	0	5	5	9	0
S=C(Nc1ccccc1)N1CCC(Cc2ccccc2)CC1	.	2	4	-109	11
O=C1NC(=S)SC1=Cc1ccccn1	.	.	.	7	.
O=C(/C=C/c1ccc2ccccc2n1)c1cc(Cl)ccc1O	-1	6	67	-62	51*
CC1CC(C)CN(C(=O)C(Cc2ccccc2)n2cccc2)C1 (stereo not given)	-1	0	3	0	4
CCN1C(=O)/C(=C2\C=Cc3ccccc3N2CC)OC1=S	1	1	.	14	.
CCc1ccc(-n2c(SCC(=O)N3Cc4ccccc4CC3C(=O)O)nnc2-c2ccncc2)cc1 (stereo not given)	3.4*	1	4	-87	22
CN(C)CCCNCCCNC(=O)c1ccco1	1	0	33*	6	64*
SMILES	PERK inh	GRK2 inh	eIF4H FP inh	PABP1 MLLE inh	PABP FP inh
O=C(/C=C/c1ccco1)N1CCN(S(=O)(=O)c2cccc([N+](=O)[O-])c2)CC1	.	79*	.	-78	.
O=C(O)CSc1ncnc2scc(-c3ccc(Br)cc3)c12	3.6*	0	35	-34	-4
CC(C)C(=O)Nc1ccc2c(c1)nc(CCN1CCN(C)CC1)n2C	3.6*	2	7	-7	0
O=C(NCCc1ccccc1)C1c2ccccc2C(=O)N1Cc1cccs1 (stereo not given)	1	3	2	-10	4
Cc1c(/C=N/Nc2ccc(F)cc2)c(O)n(C)c(=O)c1C#N	0	0	81	4	37*
Cc1cccc(/C=N/NC(=O)Cn2nc(C)cc2C)n1	0	1	102*	4	3.8*
O=C(N/C(=C\c1ccco1)C(=O)N1CCCC1CO)c1ccccc1 (stereo not given)	.	2	18	34*	23
N#Cc1ccsc1NC(=O)CN1CCN(c2ccccc2)CC1	0	0	-3	0	34
